Results as given in the supplement of paper PMC6555819.

What follows are sequences tested on LXRb:RXRa (NR concentration 270 nM, RXRa partner concentration 90 nM) (assay: PBM binding z-score (relative to random genomic background probes); higher = stronger binding; sequences stand for … in GC…GCGATTGACAGCGTAGAATGAAGG).
Method in brief: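 Custom Agilent 4×180K protein-binding microarrays carried double-stranded probes, each with a 34-nt variable region. These regions held direct-repeat seeds, single-nucleotide variants, half-site ablations and random human genomic background sequences. Ligand-free nuclear receptor dimers were incubated on the arrays for 1 h, antibodies against each partner (one per run) detected binding, and scanned fluorescence was regression-normalized. Binding z-scores take the random background probes as reference.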

Sequence	PBM binding z-score
CCGAGTAGGTTACGAGGGGGCATTCAATGCGAAT	6.15
CCGAGTAGGTTACGAGGGGGCATTTAGTGCGAAT	6.59
TCGAGTAGGTTACGGGGGGATTCAGGGATGAAGA	5.21
CTGAGTAGGTTACGAGGGGGCATTCAGTGCGAAT	6.26
CTATGTAGGTTAAGGGGGTCATACAGTTTGAAAG	6.22
CTATGTAGGTTAAGGGGGTCTTTCAGTTTGAAAG	3.78
CCGAGTAGGTTACGAGGGGGCAATCAGTGCGAAT	6.01
CCGAGTAGGTTACCAGGGGGCATTCAGTGCGAAT	6.85
TCGAGTCGGTTACGGGGGCATTCAGGGATGAAGA	4
TCGAGTAGGTTACGGGGACATTCAGGGATGAAGA	0.999
CTATGTAGGTTAAGGGGGTCATTCCGTTTGAAAG	6.22
CTATGTAGGTTGAGGGGGTCATTCAGTTTGAAAG	6.24
CCGAGTGGGTTACGAGGGGGCATTCAGTGCGAAT	5.8
CCGAGTAGGTTATGAGGGGGCATTCAGTGCGAAT	6.27
CCGAGTAGGTAACGAGGGGGCATTCAGTGCGAAT	4.7
CCGGGTAGGTTACGAGGGGGCATTCAGTGCGAAT	6.39
CCGAGTAGCTTACGAGGGGGCATTCAGTGCGAAT	3.62
CTATGAAGGTTAAGGGGGTCATTCAGTTTGAAAG	6.37
CCGAGTAGGTTACGAGGAGGCATTCAGTGCGAAT	0.864
CTCTGTAGGTTAAGGGGGTCATTCAGTTTGAAAG	6.33
CTATGGAGGTTAAGGGGGTCATTCAGTTTGAAAG	6.44
TCGAGTAGGTTACGGGGGCATTCACGGATGAAGA	4.92
